About 83,000 compounds went through this panel and 20% of them were active in at least one assay; those are over-represented in the sample as a whole.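 For each line, cells grew in 96-well plates with the test compound present at a single concentration for 48 hours.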 Unmarked numbers belong to inactive results. Activity calls are given as the source filed them. The calls were made as follows: active = growth percent below 10; inactive = the rest.

The test system of the assay is SK-MEL-5 melanoma. As to the kind of experiment: NCI-60 one-dose screen, 48 h (100 = growth as untreated, 0 = no growth, -100 = all killed). The conditions noted are these: 10 µM unless noted.
Regarding `COc1ccc2c(c1)C(=Nc1cc(OC)c(OC)c(OC)c1)C(=O)N2`, the growth is 114%.
As for `COc1cnc2c(c1)C(=O)c1c-2n(CCCn2ccnc2)c(=O)c2cc(F)ccc12`, the growth is -96.2% (active).
On to `C[C@]12CCC(=O)C=C1CCC1C2[C@@H](O)C[C@@]2(C)C1CC[C@]2(O)C(=O)COC(=O)CCC(=O)O` (some centres undefined), for which the growth is 98.6%.
On to `C[C@@H]1[C@H]2[C@H](C=C3[C@@H]4CC[C@H]5Cc6nc7c(nc6C[C@]5(C)[C@H]4C[C@@H](O)[C@@]32C)C[C@@H]2CC[C@H]3C4=C[C@@H]5O[C@@]6(CC[C@](C)(CO)O6)[C@@H](C)[C@@]5(O)[C@@]4(C)[C@H](O)C[C@@H]3[C@@]2(C)C7)O[C@]12CCC(C)(C)O2`, for which the growth was 0.934% (active).
For `CCOC(=O)/C=C1/SC(=Nc2ccc(C#N)cc2)N(Cc2ccco2)C1=O`, the growth was 62.5%.
With `C[C@H](C(=O)N[C@@H](Cc1ccc(-c2ccccc2)cc1)C(=O)NC1CC(C)(C)NC(C)(C)C1)c1ccc(-c2ccccc2)c(F)c1`, the growth was -93.1% (active).
With `Nc1ccccc1C#Cc1ccccc1C#Cc1ccc(OCCCCCCOc2ccc(C#Cc3ccccc3C#Cc3ccccc3N)cc2)cc1`, the growth is 82.4%.
`CCSc1nc(-c2ccco2)n2nc(-c3ccco3)cc2n1`: the growth was 78.3%.
As for `CN(C)c1ccc(-c2nc3ncc(Br)cc3o2)cc1`, the growth was 99.8%.
For the compound `CN1CCN(c2nc3scc(-c4ccccc4)c3c(=O)[nH]2)CC1`, the growth is 96.7%.
Then `CC(=O)OC1Oc2cc(C)c(C)cc2-c2oc(=O)c(-c3ccccc3)cc21` (centres undefined), with 16.7%; and `N#CC(C#N)C(C#N)C#N`, with 103%.
`CCOC(=O)c1sc(NC(=O)COc2cccc(/C=C3\CCc4cc(OC)ccc4C3=O)c2)nc1C`: the growth was 44.1%.
Then `COc1cnc2c(c1)C(=O)c1c-2n(CCCN2CCOCC2)c(=O)c2cc(F)ccc12`, with -95.1% (active); and `CCN1CC2=C(Nc3nc(SC)[nH]c(=O)c3C2c2cc(OC)c(OC)c(OC)c2)/C(=C/c2cc(OC)c(OC)c(OC)c2)C1` (centres undefined), with 88.6%.
On to `CCOC(=O)CCC(=O)O[C@H]1[C@H](O[C@@H]2[C@@H](C)[C@H](O[C@H]3C[C@@](C)(OC)[C@@H](O)[C@H](C)O3)[C@@H](C)C(=O)O[C@H](CC)[C@@](C)(O)[C@H](O)[C@@H](C)C(=O)[C@H](C)C[C@@]2(C)O)O[C@H](C)C[C@@H]1N(C)C`, for which the growth was 104%.
Take `CNCCCn1c2c(c3ccc(F)cc3c1=O)C(=O)c1cc(OC)cnc1-2`: the growth is -97.3% (active).
Take `NC(=NCCCCCCN=C(N)/N=C(\N)Nc1ccc(Cl)cc1)/N=C(\N)Nc1ccc(Cl)cc1`: the growth was -95.7% (active).
Take `O=C1CSC(c2ccccc2Cl)N1c1nnc(Cn2nnc3ccccc32)o1` (centres undefined): the growth is 79.3%.
Regarding `O=C(O)CCC(=O)OC[C@@H](NC(=O)C(Cl)Cl)[C@H](O)c1ccc([N+](=O)[O-])cc1`, the growth is 89.8%.
Regarding `COc1ccc(-c2cc(-c3nnc(SCC(=O)Nc4ccc(C(C)=O)cc4)n3-c3ccccc3)c3ccccc3n2)cc1OC`, the growth is 109%.
For `C[C@H](C(=O)N[C@@H](Cc1ccc(-c2ccccc2)cc1)C(=O)NC1CC(C)(C)N(C)C(C)(C)C1)c1ccc(-c2ccccc2)c(F)c1`, the growth was -94.7% (active).
Then `O=C(O)C1C(c2ccccc2)c2ccccc2C(O)C1CO` (centres undefined), with 107%; and `CSc1nc(Nc2ccc(S(=O)(=O)Nc3ccon3)cc2)c(C#N)c(-c2ccc(Cl)cc2)n1`, with 97.4%.
As to `Cc1cc(C)c(C(=O)c2cccs2)c(C)c1`, the growth was 109%.
Then `COC(=O)C1(NC(=O)CNC(=O)OCc2ccccc2)CCCC1`, with 100%; and `Cc1cc(C)nc(NS(=O)(=O)c2ccc(Nc3nc4nc(SCc5ccccc5)nc(-c5ccc(O)cc5)c4c(=O)[nH]3)cc2)n1`, with 99.5%; and `Nc1ccc(N=Nc2ccccc2)cc1[N+](=O)[O-]`, with 93.1%.
Consider `NS(=O)(=O)c1cc2c(cc1Cl)NC=NS2(=O)=O`, for which the growth was 107%.
As for `CCOC(=O)C1=CCC(n2cc(C)c(=O)[nH]c2=O)O1` (centres undefined), the growth is 112%.
In the case of `C[C@@H]1C[C@@H]([C@@H](CC2CC(=O)NC(=O)C2)OC(=O)CC(=O)c2ccccc2)C(=O)[C@@H](C)C1`, the growth was 7.03% (active).
`OCc1n(Cc2ccc3ccccc3c2)cc[n+]1Cc1ccc2ccccc2c1`: the growth is -28% (active).
With `COc1cnc2c(c1)C(=O)c1c-2n(CCCNC2=NCCS2)c(=O)c2cc(F)ccc12`, the growth is 0.102% (active).
`Cc1onc(-c2ccccc2Cl)c1C(=O)N[C@@H]1C(=O)N2[C@@H]1SC(C)(C)[C@@H]2C(=O)O`: the growth was 101%.
Take `C[C@H]1O[C@@H](O[C@H]2[C@@H](O)C[C@H](O[C@H]3[C@@H](O)C[C@H](O[C@H]4CC[C@]5(C)C6C[C@@H](O)[C@]7(C)[C@@H](C8=CC(=O)OC8)CC[C@]7(O)C6CC[C@@H]5C4)O[C@@H]3C)O[C@@H]2C)C[C@H](O)[C@@H]1O` (some centres undefined): the growth is -100% (active).
Consider `CC1CN(/N=C/c2ccc([N+](=O)[O-])o2)C(=N)O1` (centres undefined), for which the growth was 93.4%.
On to `O=C1NCCc2c1noc2-c1ccccc1`, for which the growth is 105%.
On to `CC(=O)c1ccccc1NC(=O)C(C)(c1ccccc1)c1ccccc1`, for which the growth was 6.19% (active).
Regarding `Cc1n(Cc2ccc3ccccc3c2)c2ccccc2[n+]1Cc1ccc2ccccc2c1`, the growth is -97.6% (active).
